This note sets out measurements from PubChem BioAssay (NCI).

This is part of a sample that, as a whole, favours compounds with a hit. Of some 83,000 tested, about 20% had one in any assay.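 Negative percent growth values reflect cell death: -40 means 40% of the cells present at the start died, and -100 means all died.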 A number with no mark means an inactive call. The source made the active and inactive calls. How the source made its calls: active means growth percent below 10; inactive means the rest.

Some test systems named below: NCI-H23 lung; NCI-H226 lung; HOP-62 NSCLC; NCI-H460 lung; HOP-92 NSCLC; NCI-H522 lung; A549/ATCC NSCLC; 786-0 renal; COLO 205 colon.
Holding throughout (assay): NCI-60 one-dose screen, 48 h (100 = growth as untreated, 0 = no growth, -100 = all killed)
Holding throughout (details): 10 µM unless noted

Take `CC(=O)Oc1ccc(C(OC(C)=O)OC(C)=O)cc1`: the growth is 95.4% in the test on NCI-H23 lung; 108% in the test on NCI-H226 lung; 95% with HOP-62 NSCLC; 111% in the test with NCI-H460 lung; 113% with HOP-92 NSCLC; 85.4% in the test with NCI-H522 lung. The growth in the test with A549/ATCC NSCLC is 108%; in the test on 786-0 renal it was 95.3%; in the test on COLO 205 colon it was 112%.

Take `O=C(c1ccccc1)[C@H]1[C@@H]2CCCN2[C@]2(C(=O)Nc3ccc(F)cc32)[C@]12C(=O)Nc1ccccc12`: the growth is 93.3% in the test with NCI-H23 lung; 79.3% in the test on NCI-H226 lung; 86.8% in the test on HOP-62 NSCLC; 93.6% with NCI-H460 lung; 54.9% with HOP-92 NSCLC; 73.5% in the test with NCI-H522 lung. For the same molecule, the growth in the test on A549/ATCC NSCLC was 75.2%; with 786-0 renal, 87.7%; with COLO 205 colon, 93.8%.

With `Nn1c(SCC(=O)Nc2cc(Cl)c(Cl)cc2Cl)nnc1-c1cc(F)c(Cl)cc1Cl`, the growth in the test with NCI-H23 lung was 103%; in the test on NCI-H226 lung, 138%; in the test on HOP-62 NSCLC, 91.3%; in the test with NCI-H460 lung it was 110%; in the test with HOP-92 NSCLC it was 75.8%; in the test with NCI-H522 lung it was 90.9%. In addition, the growth in the test on A549/ATCC NSCLC is 106%; in the test with 786-0 renal, 98.4%; in the test on COLO 205 colon, 106%.

As to `COc1ccc(NC(=O)COCCOCCNC[C@@H]2C(=O)O[C@H]3[C@H]2CC/C(COC(=O)OC/C2=C/CC[C@@]4(C)O[C@H]4[C@H]4OC(=O)[C@@H](CN(C)C)[C@@H]4CC2)=C\CC[C@@]2(C)O[C@@H]32)c(O)c1C(N)=O`, the growth in the test with NCI-H23 lung is 81.8%; in the test with NCI-H226 lung, 49.9%; in the test on HOP-62 NSCLC, 93.9%; with NCI-H460 lung it was 96%; in the test on HOP-92 NSCLC, -26.6% (active); in the test on NCI-H522 lung, -75.7% (active). Besides, the growth in the test on A549/ATCC NSCLC is 72.9%; with 786-0 renal it was -26.1% (active); in the test with COLO 205 colon, -27.9% (active).

`CCC1CN2C(=N1)c1ccccc1-c1cc(Cl)ccc12` (centres undefined): the growth in the test on NCI-H23 lung is 23.4%; in the test on NCI-H226 lung it was -40.2% (active); with HOP-62 NSCLC, 5.88% (active); with NCI-H460 lung, -18.9% (active); in the test on HOP-92 NSCLC, -12.2% (active); with NCI-H522 lung, -28.5% (active). The growth is -21.7% (active) in the test on A549/ATCC NSCLC, -35.4% (active) in the test with 786-0 renal and 18.4% with COLO 205 colon.

In the case of `CCC(CC(C)C)Nc1ccc(NC(CC)CC(C)C)cc1` (centres undefined), the growth was 77.7% in the test with NCI-H23 lung; 76.5% with NCI-H226 lung; 105% in the test on HOP-62 NSCLC; 94.5% in the test with NCI-H460 lung; -13.1% (active) in the test on HOP-92 NSCLC; 14.6% in the test on NCI-H522 lung. Also, the results for the growth in the test on A549/ATCC NSCLC, in the test on 786-0 renal and with COLO 205 colon were 89.2%, 93.1% and 76.9%, respectively.

Consider `C=C1C(=O)O[C@H]2[C@H]1CC/C(COC(=O)c1cc(OC)c(OC)c(OC)c1)=C\CC[C@@]1(C)O[C@@H]21`, for which the growth in the test with NCI-H23 lung is 8.29% (active); in the test on NCI-H226 lung, -12.1% (active); in the test on HOP-62 NSCLC, 22%; in the test on NCI-H460 lung, 16.1%; in the test on HOP-92 NSCLC, -59.5% (active); in the test on NCI-H522 lung, -88.4% (active). The growth in the test with A549/ATCC NSCLC was 24.7%; with 786-0 renal, -90.9% (active); in the test with COLO 205 colon it was -73.4% (active).

Regarding `COC(=O)CCCNS(=O)(=O)c1cc(C(=O)Nc2ccc(NC(=O)c3cc(S(=O)(=O)NCCCC(=O)OC)c(O)c(O)c3O)cc2)c(O)c(O)c1O`, the growth was 92.4% in the test with NCI-H23 lung; 98.4% in the test with NCI-H226 lung; 98.5% with HOP-62 NSCLC; 97.3% with NCI-H460 lung; 115% in the test with HOP-92 NSCLC; 86.1% in the test on NCI-H522 lung. Further, the figures for the growth in the test with A549/ATCC NSCLC, in the test on 786-0 renal and in the test with COLO 205 colon were 83.2%, 112% and 114%, respectively.

`COc1ccc2c(c1)OC(N)=C(C#N)C2c1ccc(F)c(F)c1` (centres undefined): the growth is 48.2% in the test with NCI-H23 lung; 69.2% in the test on NCI-H226 lung; 44.9% with HOP-62 NSCLC; 14.4% in the test with NCI-H460 lung; 76.3% with HOP-92 NSCLC; -12.6% (active) with NCI-H522 lung. Further, the figures for the growth in the test on A549/ATCC NSCLC, in the test on 786-0 renal and in the test with COLO 205 colon were 37.1%, 41.4% and 10.3%, respectively.

For `O=C(Nc1ccc(-n2ccc3c(NC(=O)c4ccccc4)ncnc32)cc1)Nc1ccc(Cl)c(Cl)c1`, the growth with NCI-H23 lung was 18.7%; in the test on NCI-H226 lung, 16.7%; in the test with HOP-62 NSCLC, 8.39% (active); in the test with NCI-H460 lung it was -29.6% (active); with HOP-92 NSCLC, -9.63% (active); with NCI-H522 lung it was -12.2% (active). The growth in the test on A549/ATCC NSCLC was -44.5% (active); in the test with 786-0 renal, 26.1%; with COLO 205 colon it was 17.7%.

Take `CCn1cc(C(=O)O)c(=O)c2cc(F)c(N3CCN(CC(=O)Nc4ccc(C(C)=O)cc4)CC3)cc21`: the growth is 93% in the test with NCI-H23 lung; 86.3% in the test on NCI-H226 lung; 101% in the test with HOP-62 NSCLC; 107% in the test with NCI-H460 lung; 92.8% in the test with HOP-92 NSCLC; 96.9% with NCI-H522 lung. The results for the growth with A549/ATCC NSCLC, in the test with 786-0 renal and with COLO 205 colon were 94.6%, 98% and 121%, respectively.

`CCOC(=O)C1CN(Cc2ccccc2)C(=O)C1=O` (centres undefined): the growth in the test on NCI-H23 lung was 105%; in the test with NCI-H226 lung, 93.3%; with NCI-H460 lung it was 106%; in the test with HOP-92 NSCLC it was 84.3%; with NCI-H522 lung, 98.6%; with A549/ATCC NSCLC, 112%. For the same molecule, the growth is 105% in the test with 786-0 renal and 93.6% in the test on COLO 205 colon.

On to `COC(=O)c1oc2c(C(C)=O)c(OCCCN(C)C)ccc2c1C`, for which the growth with NCI-H23 lung was 97.3%; with NCI-H226 lung it was 96.1%; in the test on HOP-62 NSCLC, 123%; in the test on NCI-H460 lung, 118%; with HOP-92 NSCLC, 28.1%; with NCI-H522 lung, 86.4%. For the same molecule, the growth in the test on A549/ATCC NSCLC is 110%; in the test with 786-0 renal, 96%; in the test with COLO 205 colon, 109%.

`S=c1n(CNc2ccc(Cl)nn2)nc(-c2cc(Cl)cc(Cl)c2Cl)n1/N=C/c1ccc(Cl)cc1`: the growth in the test with NCI-H23 lung was 88.5%; in the test with NCI-H226 lung, 96.1%; in the test on HOP-62 NSCLC, 81.6%; with NCI-H460 lung, 110%; in the test on HOP-92 NSCLC, 34.3%; with NCI-H522 lung, 72.2%. Also, the growth with A549/ATCC NSCLC is 138%; in the test on 786-0 renal it was 81.9%; in the test with COLO 205 colon, 132%.

Take `O=C(Nc1ccc(F)cc1)Nc1ccc(Br)c(C(F)(F)F)c1`: the growth in the test with NCI-H23 lung was -7.43% (active); with NCI-H226 lung, -6.87% (active); in the test with HOP-62 NSCLC, 23.2%; in the test with NCI-H460 lung, 4.62% (active); in the test with HOP-92 NSCLC, -13.3% (active); in the test with NCI-H522 lung, -16.9% (active). In addition, the values for the growth with A549/ATCC NSCLC, with 786-0 renal and in the test on COLO 205 colon were 10.2%, 13.6% and -27.3% (active), respectively.
